Drawing on PubChem BioAssay (NCI), this text covers growth for eight compounds.

Holding throughout (assay): NCI-60 one-dose screen, 48 h (100 = growth as untreated, 0 = no growth, -100 = all killed)
Conditions in all cases: 10 µM unless noted

Test [1] has as its system HCT-15 colon.
In test [2] the test system is HT29 colon.
Test [3] deals with SNB-75 CNS.
In test [4] the test system is SNB-19 CNS.
In test [5] the test system is U251 CNS.
Test [6] concerns PC-3 prostate.
Test [7] deals with SK-MEL-5 melanoma.
Test [8] deals with UACC-62 melanoma.
The test system of test [9] is LOX IMVI melanoma.
The test system of test [10] is SK-MEL-28 melanoma.
The test system of test [11] is EKVX NSCLC.
The test system of test [12] is SN12C renal.
Test [13] relates to UO-31 renal.
Test [14] deals with TK-10 renal.
The subject of test [15] is ACHN renal.
Test [16] relates to CAKI-1 renal.
Test [17] deals with A498 renal.
Test [18] relates to CCRF-CEM leukemia.
Test [19] relates to MOLT-4 leukemia.

Molecules are shown by their SMILES. The panel holds about 83,000 compounds, 20% with a hit somewhere; the sample as a whole holds those more often.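 Plates (96-well) were seeded with cells, treated with compound at one concentration, and incubated for 48 hours before percent growth was determined.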 A number with no mark means an inactive call. Activity calls are given as the source filed them. How the source made its calls: active means growth percent below 10; inactive means the rest.

Take `COc1cc(F)c(F)c(Nc2ccc(I)cc2F)c1NS(=O)(=O)C1(C[C@H](O)CO)CC1`: the growth was 26.9% in test [1]; 5.42% (active) in [2]; 41% in test [3]; 43% in [4]; 35.6% in test [5]; 48.9% in test [6]. Moreover, the growth was 19.1% in [7]; -3.18% (active) in test [8]; 11.9% in test [9]; 3.06% (active) in [10]; 29.2% in test [11]; 51% in [12]. The growth in [13] is 16.2%; in test [14], 27.7%; in [15] it was 37.9%; in test [16] it was 30.5%; in test [17], -48% (active); in test [18], 67%. Further, the growth in test [19] was 43.2%.

With `Cc1ccc(NC(=O)c2ccc(CN3CCN(C)CC3)cc2)cc1Nc1nc(-c2cccnc2)cs1`, the growth in [1] is 16.1%; in test [2], 6.04% (active); in [3] it was 64.8%; in [4], 46.3%; in test [5] it was 6.69% (active); in test [6], 35.9%. Moreover, the growth in test [7] is -0.29% (active); in test [8], 58.4%; in test [9], -27.3% (active); in test [10] it was -10.3% (active); in test [11] it was 48.3%; in test [12] it was 74%. For the same compound, the growth in test [13] is 82.9%; in [14], 88.3%; in test [15], 48.3%; in test [16], 78%; in test [17] it was 64.8%; in test [18] it was 11.8%. Further, the growth in test [19] was 5.98% (active).

With `CCn1c(-c2nonc2N)nc2c(C#CC(C)(C)O)ncc(OC[C@H]3CCCNC3)c21`, the growth in test [1] was 82.4%; in test [2] it was 56.2%; in [3], 2.75% (active); in test [4], 67.8%; in test [5], 41.8%; in test [6] it was 56.1%. For the same compound, the growth in test [7] is 91.7%; in test [8], 79.8%; in test [9] it was 44.1%; in [10], 45.8%; in test [11], 91.9%; in test [12], 55.7%. In addition, the growth was 50.7% in test [13]; 46.2% in test [14]; 78.4% in test [15]; 54.5% in test [16]; 42.3% in test [17]; 28.7% in test [18]. Further, in test [19], the growth was 18.5%.

On to `COc1ccc(/C(C)=C(\c2ccc(Cl)cc2)c2ccc(OCCN3CCCCCC3)cc2)cc1`, for which the growth in [1] was 26.6%; in test [2], 8.63% (active); in test [3], 74.4%; in [4], 64.7%; in [5] it was 42.3%; in test [6], 45.3%. Also, the growth was 48.3% in test [7]; 67.8% in test [8]; 35.8% in test [9]; 71.6% in test [10]; 56.7% in [11]; 55.3% in test [12]. Also, the growth was 46% in test [13]; 73.8% in [14]; 67.3% in test [15]; 66.6% in [16]; 78.4% in test [17]; 43.9% in [18]. For the same compound, the growth in test [19] was 40.2%.

Regarding `COCC(=O)NC/C=C/c1ccc2ncnc(Nc3ccc(Oc4ccc(C)nc4)c(C)c3)c2c1`, the growth in test [1] is 33.3%; in [2], 12.2%; in [3], 57.2%; in test [4], 77.9%; in test [5] it was 62.9%; in test [6], 74.1%. Moreover, the growth in test [7] was 13.1%; in test [8] it was 7.95% (active); in test [9], 31.7%; in test [10], 12.2%; in test [11] it was 38.9%; in test [12], 34.9%. Moreover, the growth in test [13] is 16.8%; in test [14] it was 5.8% (active); in [15], 16.1%; in test [16] it was 18.6%; in test [17], 24.6%; in [18], 79.2%. The growth in [19] is 29.3%.

As for `COc1ccc(F)c(F)c1C(=O)c1cnc(NC2CCN(S(C)(=O)=O)CC2)nc1N`, the growth in test [1] is 3.08% (active); in [2], -25.5% (active); in [3] it was -66.1% (active); in test [4], 12.6%; in test [5], 0.678% (active); in test [6] it was 0.205% (active). Also, the growth is -42.1% (active) in test [7]; -44.5% (active) in [8]; 6.39% (active) in test [9]; -35.3% (active) in [10]; 2.22% (active) in [11]; 14.5% in test [12]. Besides, the growth was -3.94% (active) in test [13]; -7.34% (active) in test [14]; 5.94% (active) in test [15]; 13.1% in [16]; -53.4% (active) in test [17]; 7.13% (active) in test [18]. Besides, in test [19], the growth is 6.48% (active).

For `CCCCOc1nc2cc(Cl)ccc2cc1/C=C/c1cc(/C=C/c2cc3ccc(Cl)cc3nc2OCCCC)n(-c2ccccc2)n1`, the growth in test [1] is 112%; in test [2], 88.9%; in test [3], -17.4% (active); in test [4] it was 69.9%; in test [5] it was 43.2%; in test [6] it was 86.3%. Also, the growth in [7] was 106%; in [8], 72.7%; in test [9] it was 86.2%; in test [10], 112%; in test [11], 113%; in test [12], 94%. The growth in test [13] is 89.9%; in test [14], 91.4%; in test [15] it was 75.6%; in test [16] it was 78.5%; in test [17], 97.9%; in test [18] it was 98.9%. Also, the growth in [19] was 84.8%.

Turning to `NC1=Nc2cc(OCCCN3Cc4ccccc4C3)c(OCC3CC3)cc2C12CCCC2`, the growth is 25.1% in [1]; 5.45% (active) in [2]; 60.3% in [3]; 82.4% in test [4]; 49.5% in [5]; 45.4% in test [6]. Besides, the growth was -11% (active) in [7]; 45.7% in test [8]; 8.85% (active) in test [9]; -44% (active) in test [10]; 72.6% in [11]; 77.6% in test [12]. Also, the growth is 42.1% in test [13]; 78.4% in test [14]; 83.1% in [15]; 49.9% in [16]; 68.4% in test [17]; 37% in [18]. The growth in test [19] was 44.2%.
